Laboratory results published in the supplement of paper PMC6992640.
± gives the standard deviation of the averaged measurements.

Legend:
Assay in all cases: cell viability (% of vehicle); higher = less cytotoxic
Details in all cases: 10 µM; 72 h
HCI01 = system: HCI01 (cells of a triple-negative basal-like breast cancer xenograft)
HCI03 = system: HCI03 (cells of an ER-positive luminal breast cancer xenograft)
HCI09 = system: HCI09 (cells of a triple-negative luminal androgen receptor type breast cancer xenograft)
HCI11 = system: HCI11 (cells of an ER-positive luminal breast cancer xenograft)
HCI13 = system: HCI13 (cells of an ER-positive luminal breast cancer xenograft)
HCI16 = system: HCI16 (cells of a triple-negative basal-like breast cancer xenograft)
UCD52 = system: UCD52 (cells of a triple-negative basal-like breast cancer xenograft)
WHIM2 = system: WHIM2 (cells of a triple-negative basal-like breast cancer xenograft)
WHIM30 = system: WHIM30 (cells of a triple-negative basal-like breast cancer xenograft)
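Further: PDX cells carrying CMV promoter-driven luciferase, viability read as total photon flux per second by IVIS imaging following D-luciferin, vehicle control 0.1% DMSO.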

SMILES | cell viability (HCI01) | cell viability (HCI03) | cell viability (HCI09) | cell viability (HCI11) | cell viability (HCI13) | cell viability (HCI16) | cell viability (UCD52) | cell viability (WHIM2) | cell viability (WHIM30)
Cc1ccc(S(=O)(=O)NC(=O)NN2CC3CCCC3C2)cc1 (stereo not given) [Gliclazide] | 93.2 ± 72 | 143 | 90.8 ± 21 | 90.2 | 105 ± 4.1 | 122 | 95.6 ± 12 | 125 ± 8.1 | 125 ± 9.6
CCN(CC)CCOC(=O)C1(C2CCCCC2)CCCCC1.Cl [Dicyclomine HCl] | 126 ± 7.2 | 123 | 102 ± 11 | 99.7 | 90.1 ± 10 | 141 | 68.6 ± 1.9 | 104 ± 1.9 | 117 ± 2.5
CC(O)(P(=O)(O)O)P(=O)(O)O [Etidronate] | 94.3 ± 15 | 96.6 | 94.9 ± 14 | 85.2 | 107.1 ± 0.89 | 92.3 | 75 ± 5.3 | 150 ± 2.7 | 111 ± 11
COc1c2ccoc2cc2oc(=O)ccc12 [5-Methoxypsoralen] | 103 ± 24 | 142 | 93.1 ± 13 | 93.8 | 121 ± 3.1 | 109 | 85.2 ± 13 | 103 ± 3.7 | 93 ± 3.1
COc1cc(C2Oc3cc(C4Oc5cc(O)cc(O)c5C(=O)C4O)ccc3OC2CO)ccc1O (stereo not given) [Silymarin] | 111 ± 32 | 129 | 102 ± 19 | 89.4 | 127 ± 3.3 | 116 | 107.79 ± 0.095 | 93.6 ± 18 | 91.7 ± 2
Cc1ncc(CO)c(CO)c1O.Cl [Pyridoxine HCl] | 89.2 ± 31 | 121 | 90.1 ± 4.5 | 91.9 | 117 ± 18 | 107 | 99.9 ± 5.3 | 86.6 ± 2.4 | 100 ± 3.4
CC1OC(OC2C(CO)OC(OC3C(CO)OC(O)C(O)C3O)C(O)C2O)C(O)C(O)C1NC1C=C(CO)C(O)C(O)C1O (stereo not given) [Acarbose] | 112 ± 9.7 | 109 | 99 ± 8.6 | 88.2 | 117 ± 12 | 78.5 | 93.3 ± 9.7 | 86 ± 17 | 104 ± 29
NCC1OC(OC2C(CO)OC(OC3C(O)C(N)CC(N)C3OC3OC(CN)C(O)C(O)C3N)C2O)C(N)C(O)C1O.O=S(=O)(O)O (stereo not given) [Neomycin sulfate] | 90.1 ± 22 | 135 | 91.8 ± 9.7 | 95.9 | 79.9 ± 2.5 | 111 | 92.9 ± 8.6 | 102 ± 7.7 | 95.9 ± 4.7
COC(=O)Nc1nc2ccc(C(=O)c3ccc(F)cc3)cc2[nH]1 [Flubendazole] | 104 ± 3.6 | 103 | 103 ± 2.5 | 81.8 | 102 ± 8.7 | 140 | 80.3 ± 3.1 | 139 ± 36 | 106.1 ± 0.14
CCOc1nc2cccc(C(=O)O)c2n1Cc1ccc(-c2ccccc2-c2nc(=O)o[nH]2)cc1 [Azilsartan] | 79.7 ± 44 | 142 | 84.8 ± 13 | 92 | 99.8 ± 2.6 | 96.2 | 83.3 ± 7.1 | 97.9 ± 13 | 97.5 ± 2.2
NCCS(=O)(=O)O [Taurine] | 105 ± 23 | 119 | 101 ± 18 | 86.6 | 61.4 ± 7.8 | 115 | 75.92 ± 0.27 | 109 ± 19 | 115 ± 9.7
Cl.NC(N)=NC(=O)Cc1c(Cl)cccc1Cl [Guanfacine hydrochloride] | 117 ± 15 | 97.6 | 82.1 ± 9.4 | 86.2 | 107 ± 6.5 | 94.4 | 93.2 ± 6 | 102 ± 9.9 | 132 ± 19
COc1ccc(C2CNC(=O)C2)cc1OC1CCCC1 (stereo not given) [Rolipram] | 130 ± 5.1 | 140 | 85.8 ± 11 | 106 | 175 ± 38 | 112 | 102 ± 18 | 101 ± 13 | 123 ± 19
CC12C=CC(=O)NC1CCC1C2CCC2(C)C(C(=O)Nc3cc(C(F)(F)F)ccc3C(F)(F)F)CCC12 (stereo not given) [Dutasteride] | 129 ± 13 | 107 | 114 ± 15 | 92.4 | 123 ± 1.7 | 111 | 100 ± 4.5 | 90.3 ± 22 | 142 ± 12
CC12C=CC(=O)C=C1CCC1C2C(=O)CC2(C)C1CCC2(O)C(=O)CO (stereo not given) [Prednisone] | 71.1 ± 46 | 93.9 | 118 ± 37 | 98.9 | 165 ± 8.5 | 138 | 103 ± 3.1 | 92.6 ± 38 | 130 ± 13
CC(C)(C)c1nc(-c2cccc(NS(=O)(=O)c3c(F)cccc3F)c2F)c(-c2ccnc(N)n2)s1 | 118 ± 12 | 125 | 98.9 ± 1.2 | 119 | 187 ± 54 | 73.6 | 122 ± 12 | 116 ± 4.4 | 91.4 ± 15
COc1cc2c(cc1Cc1cccc(Cl)c1F)c(=O)c(C(=O)O)cn2C(CO)C(C)C (stereo not given) [Elvitegravir (GS-9137)] | 114 ± 56 | 86.7 | 41.2 ± 36 | 109 | 47.4 ± 7.1 | 124 | 77.8 ± 6.1 | 73.8 ± 7.4 | 159 ± 21
O=C1CCC(N2C(=O)c3ccccc3C2=O)C(=O)N1 (stereo not given) [Thalidomide] | 144 ± 7.8 | 129 | 101 ± 4.3 | 103 | 129 ± 15 | 114 | 102 ± 4.3 | 103 ± 19 | 145 ± 15
[O-][n+]1cccc(CO)c1 [Mepiroxol] | 117 ± 13 | 119 | 105.2 ± 0.98 | 103 | 99.24 ± 0.22 | 97 | 90.9 ± 8.7 | 95.7 ± 9.9 | 139 ± 26
CC(=O)OC1CCC2(C)C(=CCC3C2CCC2(C)C(c4cccnc4)=CCC32)C1 (stereo not given) [Abiraterone acetate] | 96.7 ± 14 | 87.6 | 65.8 ± 28 | 88.7 | 68 ± 12 | 98 | 62.6 ± 1.9 | 95.5 ± 20 | 117 ± 51

SMILES | cell viability (HCI01) | cell viability (HCI03) | cell viability (HCI09) | cell viability (HCI11) | cell viability (HCI13) | cell viability (HCI16) | cell viability (UCD52) | cell viability (WHIM2) | cell viability (WHIM30)
CNC(=C[N+](=O)[O-])NCCSCc1csc(CN(C)C)n1 [Nizatidine] | 150 ± 9.3 | 120 | 108 ± 15 | 92.7 | 96.2 ± 5.7 | 133 | 83.6 ± 12 | 96.6 ± 1.9 | 123 ± 17
CN(C)CCCC1(c2ccc(F)cc2)OCc2cc(C#N)ccc21.O=C(O)C(=O)O (stereo not given) [Escitalopram Oxalate] | 99.8 ± 9.9 | 114 | 97.3 ± 12 | 86.2 | 93.6 ± 18 | 128 | 90.9 ± 5.2 | 87.5 ± 5.9 | 157 ± 21
CC(O)C1C(=O)N2C(C(=O)O)=C(SC3CNC(C(=O)N(C)C)C3)C(C)C12.O.O.O (stereo not given) [Meropenem trihydrate] | 104 ± 8.7 | 81.8 | 127 ± 32 | 92.4 | 95 ± 0.96 | 96.2 | 89.6 ± 5.1 | 99.4 ± 7.5 | 78.309 ± 0.071
COC(=O)Nc1nc2ccc(S(=O)c3ccccc3)cc2[nH]1 (stereo not given) [Oxfendazole] | 102 ± 25 | 132 | 113 ± 1.8 | 93.1 | 179 ± 34 | 147 | 95.3 ± 8 | 87 ± 7.4 | 139 ± 8.4
C.CCN1CC(CCN2CCOCC2)C(c2ccccc2)(c2ccccc2)C1=O.O (stereo not given) [Doxapram HCl] | 102.9 ± 0.49 | 198 | 81.9 ± 14 | 101 | 91.2 ± 1.9 | 105 | 73.6 ± 5.6 | 82.8 ± 4.2 | 117 ± 11
Cl.Nc1c2c(nc3ccccc13)CCCC2 [Tacrine hydrochloride] | 81.8 ± 14 | 119 | 90.7 ± 4.3 | 97 | 87.7 ± 6.4 | 98.3 | 96.6 ± 4.1 | 76.3 ± 2.9 | 87.06 ± 0.45
Clc1ccc(CCC(Cn2ccnc2)Sc2c(Cl)cccc2Cl)cc1.O=[N+]([O-])O (stereo not given) [Butoconazole nitrate] | 67.2 ± 44 | 99.5 | 36.7 ± 9.7 | 143 | 39.6 ± 1.4 | 186 | 74.6 ± 3.6 | 53.8 ± 16 | 190 ± 7.9
CC(NC(=O)C(O)C(C)C)C(=O)NC1C(=O)N(C)CCc2ccccc21 (stereo not given) | 144 ± 28 | 106 | 71.2 ± 7.3 | 119 | 102 ± 21 | 180 | 81 ± 20 | 69.98 ± 0.17 | 184 ± 11
Clc1ccccc1C(c1ccccc1)(c1ccccc1)n1ccnc1 [Clotrimazole] | 82.5 ± 21 | 70.8 | 55.1 ± 39 | 95.1 | 85.5 ± 21 | 79.8 | 79.6 ± 8.2 | 73.7 ± 16 | 125 ± 1
NS(=O)(=O)Cc1noc2ccccc12 [Zonisamide] | 96.13 ± 0.4 | 136 | 90 ± 5 | 108 | 117 ± 18 | 99.1 | 130 ± 16 | 92.9 ± 7.1 | 129 ± 3.9
CN1CC(=O)N2[C@H](c3ccc4c(c3)OCO4)c3[nH]c4ccccc4c3C[C@@H]2C1=O [Tadalafil] | 108 ± 1.5 | 150 | 90 ± 22 | 141 | 95.7 ± 3.2 | 88.4 | 96.7 ± 12 | 112 ± 3 | 105 ± 16
COCCCN1CCC(NC(=O)c2cc(Cl)c(N)c3c2OCC3)CC1 [Prucalopride] | 86.2 ± 8.4 | 134 | 99.9 ± 20 | 94.2 | 120 ± 13 | 122 | 89.3 ± 11 | 91.4 ± 9.2 | 123 ± 2.2
CN1CCc2nc(C(=O)NC3CC(C(=O)N(C)C)CCC3NC(=O)C(=O)Nc3ccc(Cl)cn3)sc2C1.Cc1ccc(S(=O)(=O)O)cc1.O (stereo not given) [Edoxaban tosylate monohydrate] | 102 ± 2.5 | 92.1 | 87.2 ± 11 | 91.2 | 109 ± 8.7 | 81.1 | 88.8 ± 16 | 96.4 ± 8.8 | 120 ± 4.4
CNCC(O)c1ccc(O)c(O)c1 [L-Adrenaline] | 131 ± 58 | 137 | 142 ± 37 | 110 | 121 ± 32 | 138 | 112 ± 15 | 102 ± 7.6 | 162 ± 8.5
CCCc1ncc(C[n+]2ccccc2C)c(N)n1.Cl.[Cl-] [Amprolium HCl] | 129 ± 15 | 135 | 102 ± 4.4 | 104 | 128 ± 7 | 145 | 71.4 ± 27 | 110 ± 7.3 | 99.4 ± 13
Clc1ccc(C(Cn2ccnc2)OCc2csc3c(Cl)cccc23)c(Cl)c1.O=[N+]([O-])O (stereo not given) [Sertaconazole nitrate] | 113 ± 34 | 85.1 | 53.6 ± 39 | 103 | 44.6 ± 5.4 | 103 | 107 ± 58 | 150 ± 36 | 123 ± 12
NC(=O)c1cccnc1 [Nicotinamide] | 95.4 ± 11 | 114 | 95.5 ± 14 | 99.9 | 110 ± 5 | 107 | 99.57 ± 0.88 | 86.9 ± 12 | 94.7 ± 5.4
COc1ccccc1OCC(O)CN1CCN(CC(=O)Nc2c(C)cccc2C)CC1 (stereo not given) [Ranolazine] | 136 ± 2.8 | 96.3 | 134 ± 75 | 103 | 120 ± 35 | 120 | 89.4 ± 19 | 109 ± 19 | 130 ± 17
COc1ccccc1OCC(O)CN1CCN(CC(=O)Nc2c(C)cccc2C)CC1.Cl.Cl (stereo not given) [Ranolazine 2HCl] | 95.6 ± 9.7 | 124 | 102 ± 7.6 | 109 | 105 ± 6 | 138 | 85.7 ± 14 | 114 ± 1.7 | 158 ± 20
CCc1cccc2c3c([nH]c12)C(CC)(CC(=O)O)OCC3 (stereo not given) [Etodolac] | 117 ± 23 | 104 | 98.8 ± 27 | 97.2 | 97.3 ± 8 | 96.8 | 79.2 ± 9.2 | 92.6 ± 19 | 86 ± 8.4
